# Test results: PubChem BioAssay AID2401 (Southern Research Specialized Biocontainment Screening …, 2010)
# Among all 2,200 compounds or so, about 530 (24%) were called active.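 The calls were made as follows: active = inhibition above a set limit at one or more concentrations of the dose series; inactive = inhibition under that limit at every dose.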 The list is a sample of the results. Measured potencies and affinities stand elsewhere.
# Experiment: S. Typhimurium nonspecific reporter signal inhibition – Salmonella Typhimurium, GFP fluorescence, counter-screen for PhoP regulon inhibitor project, dose response (AID 2401);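 also: S. typhimurium with Mg-insensitive nmpC-GFP reporter grown at 10 µM Mg2+; drop in reporter fluorescence reflects general culture growth inhibition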
# Conditions: 4 h; series mostly up to 150 µM; inhibition: at the top concentration
row,SMILES,inhibition
1,Cc1ccc(Oc2ccc3c(c2)C(=O)N(c2ccc(S(=O)(=O)Nc4nccs4)cc2)C3=O)cc1,7.08% (inactive)
2,CN(C)C(CNC(=O)Nc1cccc(Cl)c1)c1cccnc1 (centres undefined),1.17% (inactive)
3,COc1ccc(N2CCN(C(=O)C3CCCO3)CC2)cc1 (centres undefined),-22.8% (inactive)
4,CN1C(=O)CC(P(=O)(c2ccccc2)c2ccccc2)N(C)C1=O (centres undefined),-7.16% (inactive)
5,c1ccc(OCCCN2CCCC2)cc1,-15.8% (inactive)
6,O=C(C1CCN(C2CC(=O)N(Cc3ccccc3)C2=O)CC1)N1CCCCCC1 (centres undefined),-3.78% (inactive)
7,COc1cccc(NC(=O)Cn2c(=O)n(CCCC(=O)NCc3ccco3)c(=O)c3ccccc32)c1,-20.7% (inactive)
8,Nc1ccc2oc3ccccc3c2c1,24.6% (inactive)
9,Nc1ccc2oc(=O)c3ccccc3c2c1,28.1% (inactive)
10,COC(=O)c1sccc1NC(=O)CSc1ccccc1NS(=O)(=O)c1ccc(Cl)cc1,0.18% (inactive)
11,Cc1ccc(N2C(=O)CC(n3ccnc3)C2=O)cc1C (centres undefined),-14.9% (inactive)
12,CCN(CC)CCCn1c(=S)[nH]c2cc(OC)c(OC)cc2c1=O,-13.4% (inactive)
13,CC(=O)C1=C(C)Nc2ncnn2C1c1ccccc1OCc1ccccc1 (centres undefined),-13.7% (inactive)
14,CCOc1ccc(-n2c(SCc3nc(-c4ccc(C)cc4)no3)nnc2-c2ccncc2)cc1,-19.1% (inactive)
15,O=S(=O)(Nc1ccc2c(c1)nc1n2CCN(Cc2ccccc2)C1)c1ccc(Cl)cc1,6.97% (inactive)
16,Nc1cccc(-c2nc3ccc(N)cc3s2)c1,5.38% (inactive)
17,O=C(NCc1ccco1)c1ccc(Br)s1,17.5% (inactive)
18,Cn1c(=N)n(CC(=O)c2ccc(Br)s2)c2ccccc21,28.3% (inactive)
19,O=C(Nc1cccn(Cc2c(Cl)cccc2Cl)c1=O)c1ccccc1Cl,-24.5% (inactive)
20,Clc1ccc(OCCn2cnc3ccccc32)cc1,-6.12% (inactive)

row,SMILES,inhibition
1,COc1ccc(C(=O)C(CO)Oc2ccccc2OC)cc1OC (centres undefined),-26% (inactive)
2,Cc1cccc(OCCCSc2nc3ccc(C)cc3[nH]2)c1,-8.67% (inactive)
3,COc1ccccc1OCc1ccc(C(=O)N2CCN(C(=O)c3ccco3)CC2)cc1,-36.5% (inactive)
4,CCCCCCOC(=O)Sc1nc2ccccc2o1,-11.3% (inactive)
5,S=C(Nc1ccccc1)Nc1nc2ccccc2n1CCOc1ccc(Cl)cc1,4.16% (inactive)
6,COc1ccc(/C=C/C(=O)O)cc1COc1cccc(C)c1,-6.94% (inactive)
7,COc1ccccc1NC(=S)NNC(=O)c1c(Cl)c(C)nn1C,-25.9% (inactive)
8,Cc1ccc(Nc2nc(CSc3nnc(-c4cccnc4)n3-c3ccccc3F)cs2)cc1,-13% (inactive)
9,O=C(c1cccc(S(=O)(=O)N2CCOCC2)c1)N1CCCC1,-2.72% (inactive)
10,O=C(c1ccccc1)N1CCSC1=S,3.7% (inactive)
11,Cn1c(-c2ccc3nc(N)sc3c2)nc2cc(N)ccc21,3.83% (inactive)
12,Nc1ccc(Nc2ccccc2N)cc1,30.3% (inactive)
13,Cc1cc2c(c(=O)n1C)C(Cc1ccccc1)C(C#N)=C(N)O2 (centres undefined),-10.2% (inactive)
14,O=C(CSc1nc2[nH]ncc2c(=O)[nH]1)N1CCCCC1,7.9% (inactive)
15,C=CCNC(=S)NNC(=O)c1cccn(Cc2ccc(Cl)cc2)c1=O,5.72% (inactive)
16,COc1ccc(-c2cc(N3CCCC3)n3ncnc3n2)cc1,19.9% (inactive)
17,Cc1ccc(OCc2nc3ccccc3[nH]2)cc1,-11.2% (inactive)
18,COc1ccc(OCCSc2nnc3sc4ccccc4n23)cc1,-14.9% (inactive)
19,COC(=O)Cn1c(C)nc2ccccc21,-8.98% (inactive)
20,CNc1ncc(Cc2ccccc2)s1,-8.16% (inactive)

row,SMILES,inhibition
1,CCn1c(SCc2ccc(F)cc2)nnc1C1CCN(S(=O)(=O)c2ccc(OC)cc2)CC1,-14.3% (inactive)
2,O=C1CC(c2ccco2)CC(O)=C1C=Nc1cc(Cl)cc(Cl)c1 (centres undefined),-34.6% (inactive)
3,c1csc(C2Nc3ccccc3-c3nc4ccccc4n32)c1 (centres undefined),8.7% (inactive)
4,C=CCOc1ccc(Br)cc1/C=N/O,-15.1% (inactive)
5,O=C(Cc1cn2ccsc2n1)Nc1ccccc1Oc1ccccc1,-15% (inactive)
6,CCn1c2ccccc2c2cc(N)ccc21,27.9% (inactive)
7,CC(C)(C)c1ccc(C(=O)Nc2ccc(C=C(C#N)C#N)cc2)cc1,-12.7% (inactive)
8,C=CCNC(=O)CC(=O)N/N=C/c1ccc(C(=O)OC)cc1,12.4% (inactive)
9,Cc1[nH]nc2c1C(c1cc(Br)cs1)C(C#N)=C(N)O2 (centres undefined),9.05% (inactive)
10,Cc1cc(C)cc(-n2nc(C)cc2N)c1,-13.9% (inactive)
11,N#CC(CC(=O)c1ccc(F)cc1)c1ccc2c(c1)OCO2 (centres undefined),-3.09% (inactive)
12,O=c1[nH]c2ccccc2n1C1=CCCC1,-20.4% (inactive)
13,CCn1c(Cc2c(C)[nH]c3ccccc23)n[nH]c1=S,-6.66% (inactive)
14,c1ccc2c3c([nH]c2c1)-c1[nH]ncc1CC3,-22.3% (inactive)
15,Nc1c(C(=O)NCCc2ccc(Cl)cc2)sc2ccc(S(=O)(=O)N3CCCCC3)cc12,36.1% (inactive)
16,CSc1cccc(NC(=O)c2ccco2)c1,-0.61% (inactive)
17,CC1N(C)c2cc(NC(=O)c3ccco3)ccc2C1(C)C (centres undefined),-27.2% (inactive)
18,Cc1oc(CC(C)C)c(CN2CCCC2)c1C(=O)O,4.83% (inactive)
19,COc1ccc2c(c1)[nH]c1c(N3CCN(Cc4ccc5c(c4)OCO5)CC3)ncnc12,-9.05% (inactive)
